Out of some 370,000 compounds screened, about 2,100 (0.57%) were called active. What follows is part of a selection rich in actives, with near analogues and random picks from the rest. Values without a mark were called inactive.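 Rule for the calls: active = inhibition above mean plus 3 SD of compounds lying within the high and low control bounds (cut at about 19% in these data); inactive = the rest.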

Here are results for 58 compounds from PubChem BioAssay AID743126 (The Scripps Research Institute Molecular Screening Center, 2013).

This test deals with Group 3 secretory phospholipase A2 (Homo sapiens) (UniProt Q9NZ20). Briefly: HGIII-sPLA2 enzyme inhibition – biochemical, QFRET, BODIPY PC-A2 liposome substrate, primary screen (AID 743126).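 Note: 0% = median of test compound wells and 100% = no enzyme DMSO wells.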 Particulars: QFRET BODIPY PC-A2 liposome hydrolysis, fluorescence; at 12.2 µM; hits give high values.
Chain of Group 3 secretory phospholipase A2 (Homo sapiens) (Q9NZ20 whole entry, looked up): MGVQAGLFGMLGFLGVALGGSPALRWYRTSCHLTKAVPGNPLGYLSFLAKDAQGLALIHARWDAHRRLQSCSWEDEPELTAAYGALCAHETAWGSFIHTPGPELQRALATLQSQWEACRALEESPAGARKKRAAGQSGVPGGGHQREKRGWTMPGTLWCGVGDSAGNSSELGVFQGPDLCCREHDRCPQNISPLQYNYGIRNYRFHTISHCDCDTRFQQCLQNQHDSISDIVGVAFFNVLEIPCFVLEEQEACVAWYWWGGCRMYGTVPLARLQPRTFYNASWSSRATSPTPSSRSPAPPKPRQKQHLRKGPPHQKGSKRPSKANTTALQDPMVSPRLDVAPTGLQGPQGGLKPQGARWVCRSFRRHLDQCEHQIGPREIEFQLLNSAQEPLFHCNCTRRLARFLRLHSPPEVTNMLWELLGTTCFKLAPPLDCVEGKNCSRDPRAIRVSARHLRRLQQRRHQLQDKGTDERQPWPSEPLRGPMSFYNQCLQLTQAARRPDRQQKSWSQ
By inhibition is commonly meant the relative decrease from the control value, in per cent. On to `COc1ccc(Cl)cc1C(=O)NNC(=O)c1nc2nc(C)cc(C)n2n1`, for which the inhibition is 5.45%.

`CCCCOC(=O)CCCc1ccc([N+](=O)[O-])cc1[N+](=O)[O-]`: the inhibition was 1.12%.

As to `CCC(C)[C@@H](C(=O)OC)N(CCc1cn(Cc2ccccc2)nn1)S(=O)(=O)c1ccccc1Br` (stereo partly drawn), the inhibition was -21.7%. Under `CCOC(=O)C1(Cc2cccc(OC)c2)CCN(C(C)COC)CC1` (stereo not drawn) stands -1.08%. Turning to `COc1ccccc1NC(=O)COC(=O)COc1ccccc1F`, the inhibition was -4.78%.

In the case of `COc1ccnc(C(=O)N2CCC(Oc3cccnc3)CC2)c1`, the inhibition is 3.64%. `CCOC(=O)C1(Cc2ccccc2)CCN(Cc2cn(C(C)=O)c3ccccc23)CC1`: the inhibition was -23.2%.

On to `CCn1c(SCC(=O)Nc2ccccc2F)nc2c(c1=O)SC(C)C2` (stereo not drawn), for which the inhibition was 0.02%. As to `COc1ccccc1OCC(=O)OCn1c(SC)nnc(C)c1=O`, the inhibition was 21.3% (active). Under `O=S1(=O)c2ccc(Br)cc2OC[C@@H](Cc2ccccc2)N1Cc1cn(Cc2ccco2)nn1` stands -4.54%; under `COc1ccc(Cn2cc(CN3[C@@H](CC(C)C)COc4cc(Br)ccc4S3(=O)=O)nn2)cc1`, 6.77%; under `Cc1c(C(=O)N/N=C/c2ccccc2)[nH]c2c([N+](=O)[O-])cccc12`, 21.8% (active). Then `Cc1ccc(C(=O)N(Cc2ccccn2)CC2CCCO2)cc1` (stereo not drawn), with 1.49%; and `CCC(c1ccc(NC(=O)OC(C)(C)C)cc1)c1cc(OC)cc(OC)c1` (stereo not drawn), with -18.5%; and `CCOC(=O)c1csc(NC(=O)Nc2cccc(OC)c2)n1`, with -1.84%. Take `CCN(CC)C(=O)CC[C@H]1CC[C@]2(CCCN(Cc3ccc(Cl)cc3)C2)O1`: the inhibition is 6.37%. On to `Cc1ccc(NC(=O)C2CC2c2ccccc2)cc1` (stereo not drawn), for which the inhibition is -0.8%. Then `CC(Oc1ccc(Cl)cc1)C(=O)Nc1ncccn1` (stereo not drawn), with 1.61%; and `COc1ccc(NC(=O)C2C3C=CC(C3)C2C(=O)NCc2ccccn2)c(OC)c1` (stereo not drawn), with 20.6% (active).

Regarding `CC(C)OC(=O)CC(=O)CC(O)c1cccc([N+](=O)[O-])c1` (stereo not drawn), the inhibition is -28%.

Consider `CCOC(=O)NC(=O)C(=CNc1cccc(OC)c1)C(=O)NC(=O)OCC`, for which the inhibition is 5.9%.

In the case of `COC(=O)CC1CCc2cc(C)cc(C(CC(C)C)NC(=O)[C@H](CC(C)C)NC(=O)OCc3ccccc3)c2O1` (stereo partly drawn), the inhibition is -3.39%. For `CCc1ccc(NC2Nc3cc(C)nn3S2)cc1` (stereo not drawn), the inhibition was 23.9% (active). As to `CN[C@H]1C[C@H]2c3cc(N4CCOCC4)ccc3CCN2C[C@H]1[C@H](C)O`, the inhibition is 7.01%. Turning to `CCOc1ccc(Br)cc1S(=O)(=O)N1CCC(C(=O)O)CC1`, the inhibition is 5.01%. With `Cc1cc(C(=O)Nc2ccc(C)c(S(=O)(=O)N3CCOCC3)c2)c2ccccc2n1`, the inhibition was -16.7%.

On to `COC(=O)[C@]12C[C@H](CC(=O)NCC34CC5CC(CC(C5)C3)C4)C(=O)N(Cc3ccc(Cl)cc3Cl)C1=C[C@H](COCc1ccccc1)O[C@@H]2C`, for which the inhibition was -6.39%. Turning to `N=C(N)SCc1cccc2ccccc12`, the inhibition was 35.3% (active).

Take `CC(=O)OCCN1CCCC12CCC(c1ccccc1)CC2` (stereo not drawn): the inhibition is 11.1%. As for `C=CCN1C(=O)[C@H](CC(=O)N2CCN(C(=O)OCC)CC2)[C@@]2(C(=O)OCC)CCCC=C12`, the inhibition is -3.08%. Then `C=CCN1C(=O)[C@@H](CC(=O)NCC2CCCCC2)[C@]2(C(=O)OC)CCCCC=C12`, with -6.71%; and `c1csc(-c2nnc(SCc3nc4ccccc4[nH]3)o2)c1`, with -4.46%.

Regarding `COc1cc(OC)cc(C2=Cc3ccccc3C(CC(=O)c3ccco3)N2c2ccc(-c3cnc(OC)nc3)cc2)c1` (stereo not drawn), the inhibition is 20.3% (active). Then `COC(=O)[C@]1(C#N)CC(=O)N(CC2CCCCC2)[C@@H]1c1ccccc1`, with 4.27%. Regarding `C=CCN(Cc1ccc2c(c1)OCO2)C(C#CC1CC1)C(C)(C)C` (stereo not drawn), the inhibition is 7.02%. `CC(C)=C1C2CCC1C1C(=O)N(NC(=O)c3ccco3)C(=O)C21` (stereo not drawn): the inhibition is 0.15%.

Take `CCCC[C@H]1C2CC(OC(=O)NCc3ccccc3)C(C2)[C@H]2CCCCN21` (stereo partly drawn): the inhibition is 9.24%. Turning to `CCOc1ccc(Br)cc1CSC(=N)N`, the inhibition is 34.9% (active). Regarding `C/C(=N\NC(=O)COc1c(C)cccc1C)c1cccs1`, the inhibition is 2.47%. In the case of `O=C(NCc1ccco1)C1CCCN(S(=O)(=O)c2ccc(Cl)s2)C1` (stereo not drawn), the inhibition was -7.36%. Under `COc1cccc(CNC(=O)C2CCCN(c3nc4ccccc4o3)C2)c1OC` (stereo not drawn) stands 10.2%. Turning to `CCN(Cc1ccccc1)C(=O)CN1C(=S)NC(C)(C)CC1C` (stereo not drawn), the inhibition is 31.1% (active). Then `O=C(NCc1ccc(Cl)cc1)C1CCCN(c2nc3ccccc3o2)C1` (stereo not drawn), with 0.81%; and `C=CCN1[C@@H](Cc2ccccc2)COc2cccc(N3CCSCC3)c2S1(=O)=O`, with -0.87%. Take `Nc1ccc2c(c1)C(O)c1ccc(Cl)cc1-2` (stereo not drawn): the inhibition is 19.6% (active). For the compound `O=C(CSc1nnc(COc2ccccc2)n1Cc1ccco1)c1ccc2ccccc2c1`, the inhibition is -53.5%. Regarding `Cn1cc(Cl)c(C(=O)NNC(=S)Nc2cccc(Cl)c2)n1`, the inhibition was 42.2% (active). Turning to `COC(=O)[C@]12C[C@H](CC(=O)N3CCOCC3)C(=O)N(Cc3ccc(Cl)cc3Cl)C1=C[C@H](C(C)C)O[C@@H]2C1CC1`, the inhibition is -5.59%. As for `Cc1ccc(-n2c(SCC(=O)Nc3ccc(S(=O)(=O)Nc4nccs4)cc3)nnc2-c2ccccn2)cc1`, the inhibition was -36.9%.

As to `CCCCOCCCNC(=O)C[C@H]1C[C@@]2(C(=O)OC)C(=C[C@H](C(C)(C)C)O[C@@H]2C)N(CCc2ccc(OC)c(OC)c2)C1=O`, the inhibition is -14.2%. Take `O=S1(=O)c2ccc(N3CCN(Cc4ccccc4F)CC3)cc2Oc2ccccc2CN1Cc1cn(Cc2ccc(Cl)cc2)nn1`: the inhibition was -0.32%. For `COC(=O)[C@@]12CCCCC3=C1N(CCC3)C(=O)[C@H]2CC(=O)NCc1cccc2ccccc12`, the inhibition is -12%.

As for `COC(=O)c1cc(S(=O)(=O)N2CCN(c3ccccc3C)CC2)cn1C`, the inhibition is 1.56%. `O=C1Nc2ccccc2OC1CC(=O)N1CCCCCCC1` (stereo not drawn): the inhibition was 1.64%.

Turning to `CC1=CC(C)(C)NC(=S)N1NC(=O)c1ccccc1Cl`, the inhibition was 4.76%.

Turning to `O=C(NC1CCC1)c1ccc(C#Cc2cccc(F)c2)c[n+]1[O-]`, the inhibition was -4.97%. Then `C=CCN1C(C(=O)OC)CN(Cc2cn(Cc3ccccc3)nn2)CCS1(=O)=O` (stereo not drawn), with 1.48%; and `COc1ccnc(NC(=S)N2CCN(c3ncc(C(F)(F)F)cc3Cl)CC2)c1`, with 23.3% (active).
